Bioassay records as filed in PubChem.
This is a sample that favours compounds with a hit; in the whole collection about 1.2% have one here.
KCNH2 3.1 block – KCNH2 3.1 (human) potassium channel inhibition. U2OS KCNH2 3.1, thallium flux FluxOr; active compounds read low. activity change, % (tested at about 1.8 µM). 340,000 tested, 0.95% active. AID 720553;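 active = maximum activity change below -70%; inconclusive = maximum activity change from -70% to -50%; inactive = maximum activity change above -50%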;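 note: thallium influx rate constant from kinetic fluorescence after stimulation buffer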
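Measured as rate of thallium-driven FluxOr signal in transduced U2OS cells carrying the 3.1 channel, read kinetically for 2 min upon stimulation; values are rate constants scaled to DMSO control wells.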
TSG101-PTAP inh – blocks PTAP/TSG101 interaction to inhibit HIV-1 budding. Q99816. Fluorescence polarization, FITC-PTAP peptide / Tsg101 binding. Potency, µM (top dose mostly 115 µM), most hits filed as inhibitors. 340,000 tested, under 10 active. AID 493005; active = well fitted inhibition curve with a large enough effect in the main read-out, with a control signal flat, not every such curve was filed as active; inconclusive = small, poorly fitted or top-dose-only effect, or effect the other way, or a change in a side signal; inactive = no such curve, though single readings can be large or run the other way
Target sequence (Q99816 whole entry, looked up): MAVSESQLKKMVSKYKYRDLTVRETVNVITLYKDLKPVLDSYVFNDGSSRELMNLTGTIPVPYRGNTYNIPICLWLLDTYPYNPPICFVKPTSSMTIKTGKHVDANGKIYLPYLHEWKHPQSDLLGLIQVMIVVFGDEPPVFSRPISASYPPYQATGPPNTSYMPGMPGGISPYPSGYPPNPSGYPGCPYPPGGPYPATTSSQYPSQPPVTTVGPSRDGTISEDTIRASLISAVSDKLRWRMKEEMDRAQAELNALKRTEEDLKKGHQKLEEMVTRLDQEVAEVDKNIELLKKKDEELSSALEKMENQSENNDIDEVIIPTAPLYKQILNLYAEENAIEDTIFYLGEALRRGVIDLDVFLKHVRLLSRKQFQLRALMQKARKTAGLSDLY
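FP read-out: FITC-PTAP peptide, 50 nM final, binding Tsg101 binding domain, 10 uM final; 20 min, r.t.; 10 mM HEPES pH 7.5, 0.15 M NaCl, 0.01% Tween 20, 3 mM EDTA, 0.1 mM TCEP.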
KCNH2 WT inh – KCNH2 (human, wildtype) channel inhibition; Q12809; U2OS, BacMam KCNH2, thallium flux FluxOr; active compounds read low; activity change, % at 1.84 µM; 340,000 tested, 0.37% active; AID 720551;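 active = maximum activity change below -70%; inconclusive = maximum activity change between -70% and -50%; inactive = maximum activity change above -50%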
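U2OS cells transduced with wild-type KCNH2 virus are loaded with FluxOr dye for 45 min, and thallium flux is measured in kinetic reads before and after stimulation buffer. Rate constants are normalized to DMSO controls.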
Tb PFK block – T. brucei PFK enzyme inhibition; O15648; T. brucei PFK, ADP-Glo luminescence; Potency, µM (doses to about 57.5 µM), usual class: inhibitors; 330,000 tested, 0.17% active; active = well fitted inhibition curve with a large enough effect; inconclusive = small, poorly fitted or top-dose-only effect, or effect the other way; note: nearly all actives have a fitted effect of over 60% in size
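Activity is normalized to no-enzyme wells (full inhibition) and 1.25 nM enzyme wells (no inhibition). Reaction: 0.5 mM F6P, 0.1 mM ATP, 45 min RT, ADP-Glo luminescence; concentration-response curves fitted and classed by quality.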
Large screens that a line does not name were inactive.

Cn1c(-c2ccc3c(c2)OCO3)cnc1N	KCNH2 3.1 block -74.8
CCOc1ccccc1CN1CCNC(=O)C1CC(=O)NCCC1=CCCCC1 (stereo not drawn)	KCNH2 3.1 block -109
N/C(=N\c1nc2c(c(=O)[nH]1)CCC2)Nc1cccc2ccccc12	KCNH2 3.1 block -78
Cc1ccc(CN(CC(O)COc2cccc3[nH]cc(C)c23)C(C)(C)C)cc1 (stereo not drawn)	KCNH2 3.1 block -74.2
CC1CCN(S(=O)(=O)c2ccc3c(c2)c(=O)c(C(=O)N2CCOCC2)cn3C)CC1	KCNH2 3.1 block -127
NC(=O)CN1CCN(S(=O)(=O)c2ccc(Br)cc2)CC1	KCNH2 3.1 block -192.3
Cc1ccc(C(=O)c2c3ccc(C(F)(F)F)cc3[n+]([O-])n2CCCC(N)=O)cc1	KCNH2 3.1 block -79
Cc1cc(Sc2nnc(N)s2)c2ccccc2n1	KCNH2 3.1 block -78
CCOC(=O)c1cccc(NC(=O)Cn2c(CC(=O)N3CCCC3)nc3ccccc32)c1	none (no result: KCNH2 3.1 block, TSG101-PTAP inh, KCNH2 WT inh)
NC(=O)CC(NC(=O)c1ccc(Br)cc1)c1ccc(NC2CCCCCCC2)c([N+](=O)[O-])c1 (stereo not drawn)	KCNH2 3.1 block inconclusive
O=C1CCN(CCc2ccccc2)CCN1[C@H](COc1ccccc1)c1ccccc1	KCNH2 3.1 block -115, KCNH2 WT inh -130
Cc1cc(C)cc(-n2nnc(C(=O)NCc3ccccc3)c2N)c1	none
CC(C)CN1CCC(=O)N(CCOc2ccccc2)CC1	none
C[C@H]1CN([C@@H](C)CO)C(=O)CCCn2nncc2CO[C@H]1CN(C)C(=O)Cc1ccccc1	none (no result: TSG101-PTAP inh, Tb PFK block)
O=C(COc1cccnc1[N+](=O)[O-])N1N=C(c2ccc(Cl)cc2)CC1c1ccco1 (stereo not drawn)	none
CC1CCN(CCOCCOc2ccccc2-c2ccccc2)CC1	none
C[C@H](CO)N1C[C@H](C)[C@@H](CN(C)C(=O)Nc2ccc3c(c2)OCO3)Oc2c(NC(=O)C3CCCCC3)cccc2C1=O	none
CN(C)CCCN(C(=O)CCc1ccccc1)c1nc2ccc(Br)cc2s1	KCNH2 3.1 block -87
CC1=CC(C)(C)C(C(=O)O)C(C(=O)O)C1 (stereo not drawn)	KCNH2 WT inh -109
CC1CCN(CCCCOc2ccc(Cl)cc2)CC1	KCNH2 3.1 block -76
CCc1nnc(NC(=O)CN2CCCC(C)C2)s1 (stereo not drawn)	none
Cc1ccc(/C=N/N2CCN(c3ccccc3)CC2)cc1	none
O=C(CN1CCN(c2ncc(C(F)(F)F)cc2Cl)CC1)N1CCN(c2ncc(C(F)(F)F)cc2Cl)CC1	none
NC(=S)NNc1ccnc2cc(Cl)ccc12	none
Cc1cccc(C)c1OCc1cc(C(=O)NC2CCC2)no1	KCNH2 3.1 block -94
N=c1n(CC(=O)c2ccc([N+](=O)[O-])cc2)c2ccccc2n1Cc1ccccc1	KCNH2 3.1 block -75
CCCCc1ccc(/C(C)=N/Nc2cc(N3CCOCC3)nc(C)n2)cc1	KCNH2 3.1 block -82
COc1ccccc1/C=N/NC(=O)c1csc(C)c1C	none (no result: KCNH2 3.1 block)
COc1cc2c(cc1OC)C1O[C@](CCCCN3C(=O)c4ccccc4C3=O)(C2)Oc2c1c(=O)oc1ccccc21	none (no result: KCNH2 3.1 block, TSG101-PTAP inh, KCNH2 WT inh)
Cc1ccc(C(C)C)c(OCC(O)CN2CCc3ccccc3C2)c1 (stereo not drawn)	KCNH2 WT inh -113
O=C(CSc1cccc[n+]1[O-])Nc1ccc([N+](=O)[O-])cc1Cl	none
COc1ccc([C@H]2[C@@H](C#N)[C@H](C#N)N3CCCN23)cc1	KCNH2 3.1 block -98
CCOC(=O)C1(CCOc2ccccc2)CCN(Cc2ccc(O)cc2)CC1	KCNH2 3.1 block -84
CCCNC(=O)c1ccc(N2CCC3(CC2)CC(c2cccc(Br)c2)=NO3)c(NC(=O)c2ccccc2)c1	none
O=C(CN1CCN(CC(=O)Nc2ccccc2Cl)CC1)Nc1ccc(F)c(F)c1	KCNH2 3.1 block -111, KCNH2 WT inh inconclusive
CCn1c(COc2ccccc2)nnc1SCC(=O)NC1CCCCC1	KCNH2 WT inh -176.0
O=C1c2ccccc2C2N1CCCN2C(=O)c1sc2ccccc2c1Cl (stereo not drawn)	none (no result: TSG101-PTAP inh, Tb PFK block)
COc1ccc(/C=C/C(=O)NCC(=O)N/N=C(\C)Cc2ccccc2)cc1	none
CCCn1ncc(CN2CCC(n3nccc3NC(=O)CCc3ccccc3)CC2)c1C	none
C=C(C)C(=O)Nc1cccc(C2=NOC3(C2)C[C@H](C(N)=O)N(C(=O)c2ccccc2)C3)c1 (stereo partly drawn)	none
CCOC(=O)N1CCC(N2Cc3cccc(C(=O)Nc4ccc(CC)cc4)c3C2=O)CC1	KCNH2 3.1 block -112
CC(C)N(C(=O)Cn1c(SCC(=O)NCc2ccc3c(c2)OCO3)nc2ccccc21)C(C)C	KCNH2 WT inh -122
CO/N=C/c1ccc(N2CCN(C(=O)c3cccc(C(F)(F)F)c3)CC2)c([N+](=O)[O-])c1	KCNH2 WT inh -243
O=C(COC(=O)/C=C/C(=O)OCC(=O)NC12CC3CC(CC(C3)C1)C2)NC12CC3CC(CC(C3)C1)C2	none
Cc1ccc(S(=O)(=O)N2C[C@H]3N(C(=O)OC(C)C)N(C(=O)OC(C)C)C[C@H](OC(=O)Nc4cccs4)[C@@]3(O)C2)cc1	none (no result: TSG101-PTAP inh, Tb PFK block)
COc1ccc(CCNC(=O)c2csc3c2CCCC3)cc1	none
CC(=O)c1ccc(NC(=O)C2(c3ccccc3)CCOCC2)cc1	KCNH2 3.1 block -108.5
COc1cccc(NC(=S)NC2CC(C)CC(C)(C)C2)c1 (stereo not drawn)	none (no result: TSG101-PTAP inh, Tb PFK block)
Cc1ccc(C(=O)O/N=C\c2ccc(N3CCCCC3)c([N+](=O)[O-])c2)cc1	KCNH2 3.1 block -77
O=C(C1CCCN(c2ncnc3c2nc2n3CCCCC2)C1)N1CCN(c2ccccc2)CC1 (stereo not drawn)	none
Cc1cccc(OCCC(=O)NCC(=O)Nc2cccc(C)c2C)c1	none
COc1ccc(CCNC(=O)C2CC(=O)N(C3CCCCCCC3)C2)cc1OC (stereo not drawn)	KCNH2 3.1 block -201
CN(/N=C/c1ccc(-c2ccc([N+](=O)[O-])cc2)o1)c1ccccc1	KCNH2 3.1 block -71.6
C[C@@H]1CN([C@@H](C)CO)C(=O)c2cc(Br)cnc2O[C@H]1CN(C)C(=O)Nc1ccc(F)cc1	none (no result: TSG101-PTAP inh, Tb PFK block)
O=C(CSc1ccc(Cl)cc1)N1CCN(c2ccc([N+](=O)[O-])cc2Cl)CC1	KCNH2 3.1 block -88.1, KCNH2 WT inh inconclusive
COc1ccc(C2C(C#N)C(C#N)N3CCCN23)cc1 (stereo not drawn)	none
COc1ccc(-c2onc(C)c2-c2cscn2)c(O)c1	none
CC(=O)OC1CCC2(C)C(CCC3C2CC(OC(C)=O)C2(C)C3C[C@@H]3O[C@]4(CC[C@@H](C)CO4)[C@@H](C)C32)C1 (stereo partly drawn)	none (no result: Tb PFK block)
Cc1ccc(-n2ncc3c(SCC(=O)NNC(=O)c4ccco4)ncnc32)cc1	none
c1ccc(-c2nc3ccccc3c3nc4ccccc4n23)cc1	none
